Test results: the supplement of paper PMC10941209

test system: HFF; assay: cell viability relative to DMSO control; higher = less cytotoxic; settings: 1 µM; 72 h
Description: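 Single-dose cytotoxicity screen of the MMV Pandemic Response Box at 1 uM on human foreskin fibroblasts (HFF), 72 h at 37 C. Viability measured by MTT (OD 550 nm) and normalised to the DMSO control (% survival).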

| Structure (SMILES) | cell viability |
| --- | --- |
| O=C(Nc1ncc(Cc2cccc3ccccc23)s1)C1CCCCC1 | 58.6% |
| O=C(c1ccc(F)cc1)N1CCN2C(=O)c3ccccc3C12c1ccccc1 (stereo not given) | 63.3% |
| Cc1onc(-c2ccccc2)c1-c1ccc(S(N)(=O)=O)cc1 | 66.8% |
| CN1CCN(Cc2ccc(-c3cnc4[nH]cc(-c5ccc6[nH]ccc6c5)c4c3)cc2)CC1 | 75.3% |
| O=C(Nc1ccccc1)N(Cc1cc(Br)ccc1O)c1ccc(F)cc1 | 67.1% |
| N=C(N)NCCCCC(=O)Nc1cc(C(F)(F)F)cc(NC(=O)c2cc(C(=O)Nc3cc(C(F)(F)F)cc(NC(=O)CCCCNC(=N)N)c3O[C@@H]3CCNC3)ncn2)c1O[C@@H]1CCNC1 | 57.6% |
| O=C(NC(=O)N1CCCc2ccccc21)c1ccc(Cl)cc1Cl | 70.2% |
| CC(C)Cn1c(=O)n(C)c(=O)c2c(-c3cncn3C)n(Cc3cccc4ccccc34)nc21 | 63.1% |
| CCCCc1ccc(-c2nc(C)c(C(=O)OC)s2)cc1 | 63.9% |
| Cc1cc(O)c2c(c1)C(=O)c1c(I)c(O)c(I)c(O)c1C2=O | 71.9% |
| NC(=O)c1cnccn1 | 68.1% |
| CC(C)(C)NC(=O)[C@@H]1CN(Cc2cnc3occc3c2)CCN1C[C@@H](O)C[C@@H](Cc1ccccc1)C(=O)N[C@H]1c2ccccc2C[C@H]1O | 72.6% |
| C/C(=N\NC(=O)C1CC1c1ccccc1)c1ccc(NC(=O)c2ccco2)cc1 (stereo not given) | 60% |
| C[C@@H]1O[C@@H]1P(=O)(O)O | 65% |
| O=c1cc(Nc2ccc3ccccc3c2)[nH]c(=O)[nH]1 | 65.6% |
| Cc1ccc(S(=O)(=O)Nc2cccc3cccnc23)cc1 | 84.2% |
| CC(C)C(=O)N[C@H]1[C@H]([C@H](O)[C@H](O)CO)OC(C(=O)O)=C[C@@H]1N=[N+]=[N-] | 56.6% |
| CC1(C)C[C@H]1C(=O)N/C(=C\CCCCSC[C@@H](N)C(=O)O)C(=O)O | 71.5% |
| O=C1C=C(c2ccccc2)S(=O)(=O)c2ccccc21 | 67.5% |
| CC[N+]1(C/C2=C/CCCCCC2)CCC(NC(=O)C2c3cc(Cl)ccc3Oc3ccc(Cl)cc32)CC1 (stereo not given) | 65.6% |

| Structure (SMILES) | cell viability |
| --- | --- |
| CC(C)(C)c1ccc(C(=O)NC(=O)N2CCCc3ccccc32)cc1 | 63.5% |
| C[C@@H](NC(=O)c1ccccc1-c1ccccc1)B(O)O | 59.6% |
| O=C(NO)C1(CS(=O)(=O)c2ccc(Oc3ccc(Cl)cc3)cc2)CCOCC1 | 72.6% |
| CC1(C)CC(NC(=O)C(=O)Nc2ccc(Cl)cc2)CC(C)(C)N1 | 69.1% |
| COC(=O)Nc1nc2c(C)cccc2[nH]1 | 69.3% |
| N[C@H]1CCC[C@H]1C(=O)O | 70.6% |
| Cc1ccc(N2CCC(CCOc3ccc(S(C)(=O)=O)cc3)CC2)nn1 | 68.1% |
| CC(C)N(c1cc(-c2ccccc2)sc1C(=O)O)C(=O)[C@H]1CC[C@H](C)CC1 | 67.5% |
| COc1ccc(CNC(=O)C(NS(=O)(=O)c2ccc3nc(C)sc3c2)C(C)C)cc1 (stereo not given) | 64.5% |
| COc1cc(NS(=O)(=O)c2ccc(C)cc2)c2ncccc2c1 | 72.5% |
| CC(=N)N1CC[C@H](SC2=C(C(=O)O)N3C(=O)[C@@H]([C@@H](C)O)[C@H]3C2)C1 | 63.8% |
| NC(=S)N/N=C/c1ncccc1N | 65.3% |
| Cc1cc(C2CCCCC2)n(O)c(=O)c1 | 78.2% |
| CC(C)(C)NC(=O)N[C@H](C(=O)N1C[C@H]2[C@@H]([C@H]1C(=O)NC(CC1CCC1)C(=O)C(N)=O)C2(C)C)C(C)(C)C (stereo not given in full) | 63.4% |
| CONC(=N)c1ccc(-c2ccc(-c3ccc(C(=N)NOC)cc3)o2)cc1 | 63.9% |
| Clc1ccc(COC(Cn2ccnc2)c2ccc(Cl)cc2Cl)c(Cl)c1 (stereo not given) | 66.8% |
| Cc1ncc([N+](=O)[O-])n1CC(O)CN1CCOCC1 (stereo not given) | 61.1% |
| Oc1ccc2[nH]c(-c3ccccc3)nc2c1 | 69.2% |
| Nc1nc(-c2ccccc2)nc2[nH]nc(Nc3ccc(C(F)(F)F)cc3)c12 | 64.3% |
| COc1ccc(COc2cc3oc(=O)c4cc(C(C)O)ccc4c3cc2OC)cc1 (stereo not given) | 57.3% |
